Screens deposited in PubChem BioAssay by several laboratories.
IDE cell activ – activators of human insulin-degrading enzyme in cells | P14735 | AID 493087 | activation, % at 5.96 µM | hit rate 0.073% among 340,000 | HEK cells, FAbeta-B cleavage, fluorescence polarization; 0% vehicle, 100% cell-free pure enzyme wells;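 active means activation above the mean of all tested compounds plus 3 SD, set per screening campaign, cut at about 17% in these data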
LANA-H2A inh – blocks KSHV LANA binding to histone H2A/H2B. Q9QR71. cell-free LANA-H2A/H2B peptide, fluorescence polarization. inhibition, % (test concentration not listed). hit rate 0.6% among 320,000. AID 2629; in the data active means inhibition mostly above about 10%, no sharp cut-off; inactive means mostly below about 6.7%
HDAC3 inh – inhibitors of human histone deacetylase 3 | O15379 | recombinant HDAC3, fluorogenic peptide/trypsin coupled, fluorescence | inhibition, % at 8.3 µM | hit rate 0.15% among 320,000 | AID 2718; in the data active means inhibition above about 26%, passing the limit was not always enough
IDE inh – inhibits human insulin-degrading enzyme in HEK cells; P14735; FAbetaB cleavage, fluorescence polarization; inhibition, % at 5.59 µM; hit rate 0.41% among 320,000;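 active means percent inhibition above the average of all tested compounds plus 3 SD, set per screening campaign, cut at about 16% in these data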;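 further: IDE supplied by intact live HEK cells; FP after avidin binding of uncleaved biotin substrate so inhibition keeps polarization high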
SUMO Mot1 rescue – blocks SUMOylation pathway, rescuing yeast Mot1-301 growth. hit rate 1% among 320,000. S. cerevisiae Mot1-301 growth rescue, ATP luminescence, 38.5C; percent above DMSO median, 100 means doubled. growth rescue, % at 18.8 µM;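 active means every valid replicate shows activation above 250% relative to neutral control wells; inactive means the rest, any valid replicate at or below 250%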
Numbers stand for hits; . = inactive; ? = inconclusive; / = no result shown; + = active, no number; ! = not active in a repeat. Rows were chosen to be rich in hits. Some 2.1% of all compounds tested hit in one or more screens of this group.

SMILES	IDE cell activ	LANA-H2A inh	HDAC3 inh	IDE inh	SUMO Mot1 rescue
COc1ccc(/C=N/Nc2ncnc3c2[nH]c2ccc(C)cc23)c(OC)c1OC	/	.	.	39.0	.
C=CC[C@@H](CC(=O)N[C@@H](CO)Cc1ccccc1)C(=O)N[C@H](COC(=O)[C@@H](CC=C)CC(=O)OC(C)(C)C)Cc1c[nH]c2ccccc12	.	.	37	.	.
COc1cccc(OCCNC(=O)Nc2cc(F)c(F)cc2Cl)c1	.	.	.	.	.
Cc1ccc(S(=O)(=O)Oc2ccccc2/C=N/NC(N)=S)cc1	.	.	.	.	.
Cc1ccn2nc(C(=O)OCC(=O)N(CC(C)C)C3CCS(=O)(=O)C3)nc2n1 (stereo not given)	.	80	.	.	.
O=C(COC(=O)[C@H](Cc1ccccc1)NC(=O)c1ccco1)Nc1ccccc1OC(F)F	.	.	.	.	.
CCOC(=O)N1CCN(CC(O)COCc2ccccc2)CC1 (stereo not given)	.	.	.	.	.
CC(C)S(=O)(=O)N1CCN(c2ccnc3cc(Cl)ccc23)CC1	/	.	.	23.3	.
Cc1ccc2c(c1)c1c(n2CC(O)Cn2c(C)nc3ccccc32)/C(=N\O)CCC1 (stereo not given)	.	.	28	.	.
COc1ccc(OCc2cc(C(=O)N3CCN(CC4CC4)CC3)no2)c(Cl)c1	.	25.7	.	.	.
COc1ccc(S(=O)(=O)N2CCOCC2)cc1NC(=O)CN1C(=O)CN(C)C1=O	.	.	.	.	.
COC(=O)Cc1ccc(NC(=S)N2CCC(Cc3ccccc3)CC2)cc1	.	.	?	.	.
Cc1c(/C=N/NC(=O)C(C)(C)Oc2ccc(Cl)cc2)cnn1C	.	.	?	.	.
COc1ccc(CN2CCCC(CNC(=O)c3ccc(F)cc3)C2)c(C)c1C (stereo not given)	.	.	.	.	.
Cc1cccc(N2CCN(C(=S)Nc3ccc4nc(N5CCN(C)CC5)cc(C)c4c3)CC2C)c1 (stereo not given)	30.1	.	/	.	.
NS(=O)(=O)c1ccc(-c2ccc(/C=C3\SC(=S)N(C4CCS(=O)(=O)C4)C3=O)o2)cc1 (stereo not given)	.	.	.	20	.
COc1cc(CN2CCC(n3nccc3NC(=O)c3ccc4c(c3)OCO4)CC2)ccc1O	.	47.2	.	.	.
O=C(COC(=O)CNC(=O)c1ccccc1)NC1CCCC1	.	/	/	/	/
COc1ccc(C(=O)NCCc2cnc[nH]2)cc1OC	.	.	.	.	282
CCOC(=O)C1CCN(CC(O)COC(CC)c2ccccc2)CC1 (stereo not given)	.	.	.	.	308
O=C(CN1C(=O)NC2(CCc3ccccc32)C1=O)c1ccc(Br)s1 (stereo not given)	.	.	.	.	.
Cn1c(=NC(=O)C2=NNC(=O)CC2)sc2ccccc21	.	15	.	.	.
Cc1ccc(N(CC(=O)Nc2cc(C)ccc2C)S(C)(=O)=O)cc1	.	.	.	.	.
O=[N+]([O-])c1ccccc1SN(Cc1ccccc1)c1ccccn1	.	.	.	.	375.5
CCn1c(CN2CCOCC2)nnc1SCC(=O)Nc1ccccc1C	.	127.1	.	.	.
SMILES	IDE cell activ	LANA-H2A inh	HDAC3 inh	IDE inh	SUMO Mot1 rescue
CCc1nn(-c2ccccc2)c(N)c1C#N	.	.	.	.	289.7
COc1ccc(NC(=O)c2cc(OC)c(OC)c(OC)c2)cc1S(=O)(=O)N1CCCCC1	.	.	.	.	.
O=C(O)CCCNc1cc(N2CCC3(CC2)OCCO3)c2noc3c2c1C(=O)c1ccccc1-3	/	38	.	.	.
CC(C)(C)c1ccc(Cn2c(=O)cnc3ccccc32)cc1	.	17	.	.	.
CCN(CC(=O)Nc1ccc(NC(C)=O)cc1)CC(=O)Nc1ccccc1C(=O)c1ccccc1	.	10.2	.	.	.
Oc1ccccc1/C=N/Nc1ncc(Br)cn1	.	+	.	.	.
COc1ccccc1CCC(=O)N1CCC(n2nccc2NC(=O)C2CCOC2)CC1 (stereo not given)	.	.	.	.	.
Cc1ccc(C2(C)NC(=O)N(CC(=O)N(Cc3ccccc3)C(C)(C)C)C2=O)cc1 (stereo not given)	.	17	.	.	.
O=C(CSc1nnc(CNC(=O)c2cccs2)o1)c1ccccc1	.	.	.	.	.
COc1ccc(S(=O)(=O)N2CCOCC2)cc1NC(=O)c1cc(C)oc1C	.	.	.	.	.
COc1ccc(Cn2c(SCc3ccccc3C)nc3cc(OC)c(OC)cc3c2=N)cc1	22.1	.	?	.	.
O=C(Cc1cccc2ccccc12)Nc1ccccc1Br	.	.	.	.	.
CCC(C)(C)c1ccc(OCCCC[n+]2ccc(C)cc2)c(C(C)(C)CC)c1	/	.	33.8	.	.
CN(CCNC(=O)C1CCC(=O)N(Cc2ccc(Cl)cc2)C1)CCc1ccccc1 (stereo not given)	.	.	.	.	.
CCN(C(=O)Nc1ccccc1)c1ccccc1	.	17	.	.	.
COc1ccc(N(CC(=O)Nc2cccc(N(C)S(C)(=O)=O)c2)S(=O)(=O)c2ccc(F)cc2)cc1	.	152.2	.	.	.
COc1cc(CNc2ncnc3c2[nH]c2ccc(C)cc23)cc(OC)c1	.	.	.	55.5	.
COc1ccc(C(=O)CCc2nc3ccccc3s2)cc1	.	.	.	.	355.1
CCOC(=O)N1CCN(c2cc(NCCC(=O)O)c3c4c(onc24)-c2ccccc2C3=O)CC1	.	37	.	.	.
CN(Cc1ccccc1)C(=O)c1ccc(NC(=O)Cc2cccc(NC(=O)C3CCN(C(=O)C4CCC4)CC3)c2)cc1	.	.	.	.	.
CC(C)c1ccc(C(=O)NCCCNC(=O)c2cnccn2)cc1	.	.	?	.	.
Cc1nc(Cc2nnc(SC(C)C(=O)N3c4ccccc4NC(=O)C3(C)C)o2)cs1 (stereo not given)	20.2	.	.	.	.
O=C(NCCc1ccc(F)cc1)c1cccs1	.	.	.	.	.
Oc1c(C=Nc2ccccc2)sc2ccccc12	.	.	.	.	.
Cc1ccc([C@@H]2CC=C(C(=O)O)[C@H](c3ccc(Cl)cc3)N2S(=O)(=O)c2ccccc2C)cc1	.	.	.	.	255
SMILES	IDE cell activ	LANA-H2A inh	HDAC3 inh	IDE inh	SUMO Mot1 rescue
CC(=O)N(C)c1ccc(OCC(O)Cn2c(C)nc3ccccc32)cc1 (stereo not given)	.	.	.	.	.
O=C(COC(=O)CNC(=O)c1ccco1)NCCN1C(=O)CSC1=O	.	.	.	.	320.0
C[N+]1(C)CCC(OC(=O)C(O)(c2ccccc2)C2CCCC2)C1 (stereo not given)	.	.	.	.	373
COc1cc(OC)c(C(=O)O/N=C(\N)c2ccccn2)cc1OC	.	.	.	.	326.8
O=C(c1ccncc1)N1CCN(C2CCC(c3ccccc3)CC2)CC1 (stereo not given)	.	.	.	.	305.2
COc1ccc(CCNC(=O)C2CCN(C(=O)c3ccc([N+](=O)[O-])cc3)CC2)cc1	.	.	/	.	314
Cc1oc(C)c2c(=O)ccc3c(c12)OC(N)=C(C#N)C3c1ccccc1 (stereo not given)	.	.	.	.	.
CCCC(c1nnnn1CS(=O)(=O)c1ccc(C)cc1)N1CCC(C(N)=O)CC1 (stereo not given)	.	.	.	.	.
